# Measurements as given in PubChem BioAssay AID1851 (National Center for Advancing Translational Sciences (NCATS), 2009).
# “And” between values parts separate entries of the source, which are not always exact repeats. Equal values may be shown once. The whole screen tested about 16,000 compounds, of which about 5,800 (36%) were called active. Inconclusive results (about 23%) are left out. Calls follow the shape of the dose curve; as a rule, active = well fitted curve in the direction sought with a large enough effect; inconclusive = small, poorly fitted or top-dose-only effect, or effect the other way; inactive = no such curve, though single readings can be large or run the other way. This is one part of the list. Some compounds were tested as several samples or in several runs, with calls that do not always agree.
# Target: Cytochrome P450 2C19 (Homo sapiens) (UniProt P33261)
# Sequence (P33261 whole entry, looked up): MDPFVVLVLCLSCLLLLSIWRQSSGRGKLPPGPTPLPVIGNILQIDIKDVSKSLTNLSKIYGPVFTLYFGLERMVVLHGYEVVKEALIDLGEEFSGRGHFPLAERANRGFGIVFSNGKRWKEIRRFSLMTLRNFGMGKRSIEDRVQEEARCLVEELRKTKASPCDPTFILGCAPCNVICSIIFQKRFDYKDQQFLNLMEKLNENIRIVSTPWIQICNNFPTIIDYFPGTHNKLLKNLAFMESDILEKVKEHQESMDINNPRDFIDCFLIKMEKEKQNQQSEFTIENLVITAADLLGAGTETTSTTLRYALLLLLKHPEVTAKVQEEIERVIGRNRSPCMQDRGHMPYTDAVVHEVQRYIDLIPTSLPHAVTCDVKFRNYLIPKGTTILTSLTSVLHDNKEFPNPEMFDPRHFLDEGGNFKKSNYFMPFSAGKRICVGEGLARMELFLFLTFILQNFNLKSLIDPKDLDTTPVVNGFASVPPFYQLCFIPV
# Experiment: Cytochrome panel assay with activity outcomes
# Settings: recombinant CYP, pro-luciferin dealkylation, luminescence, p450-cyp2c19; series mostly up to 57.1 µM; activity, negative = inhibition: at the top concentration
# % is scaled to controls: 0 for no effect and ±100 for the full control effect.
Structure (SMILES),AC50,"activity, negative = inhibition"
Cn1cc(-c2nc3cnc(Oc4ccccc4)nc3n(Cc3cccs3)c2=O)c2ccccc21,–,-11% (inactive)
O=C(Nc1ccccc1)[C@@]12C[C@@H]1/C(=N/O)c1ccccc1O2,10 µM (active),–
Cc1ccc(C(C(=O)NCc2ccco2)N(C(=O)CNC(=O)c2cccs2)c2ccc(C)cc2C)cc1 (stereo not drawn),1.12 µM (active),–
O=C(c1ccco1)N1CCC2(CC1)CCN(c1cccc(-c3ccccc3)c1)CC2,10 µM (active),–
O=C(CN1CCCC1)N/N=C/c1ccc(-c2cccc(Cl)c2)o1,22.4 µM (active),–
C=CCn1c(Cc2ccc(OC)cc2)nnc1SCC(=O)c1cccc([N+](=O)[O-])c1,14.1 µM (active),–
Cc1ccc(-n2c(O)cnc2Nc2nc(C)cc(C)n2)cc1,–,-16.7% (inactive)
COc1cccc(Nc2ncc3nc(-c4ccccc4)c(=O)n(Cc4cccs4)c3n2)c1,–,-21% (inactive)
Cc1ccnc(N)c1,–,-27.7% (inactive)
CCC(=S)/C=C1\Sc2ccccc2N1CCCS(=O)(=O)O,–,31% (inactive)
CC(C)NC(=O)COC(=O)c1cc(=O)[nH]c2ccccc12,inactive,–
CCCN(CCC)C[C@@H]1CCCCN1CCNC(=O)N1c2ccccc2C(=O)Nc2cccnc21,7.94 µM (active),–
CCOCCCn1cnc2c(c1=O)c1nc3ccccc3nc1n2-c1ccccc1,–,-8.6% (inactive)
COc1cc(NS(C)(=O)=O)ccc1Nc1c2ccccc2nc2ccccc12,–,-6.07% (inactive)
COc1cccc([C@H]2Oc3ccc(OC)cc3/C(=N\O[C@@H](C)c3cn([C@H](CO)Cc4ccccc4)nn3)[C@@H]2O)c1,–,-44.2% [at 11.4 µM] (inactive)
Cc1cc(-c2n[nH]c(=S)o2)c(C)n1-c1ccccc1,inactive,–
Cc1nn(-c2ccc(Cl)cc2)c2sc(C(=O)c3c(N)n(C)c(=O)n(C)c3=O)cc12,–,-25.1% (inactive)
CCn1c(C)cc(/C=C2\SC(=O)N(CC(=O)Nc3ccc(C)c(C)c3)C2=O)c1C,1.12 µM (active),–
CN(C)CCn1c(=O)n(Cc2ccco2)c(=O)c2c3c(sc21)CCCCC3,15.8 µM (active),–
COc1ccccc1CN1CCCC2(CCN(C(=O)c3cnccn3)CC2)C1,–,-12.4% (inactive)
COc1ccccc1CCn1c(=O)c(-c2ccc(F)cc2)nc2cncnc21,0.316 µM (active),–
CCOc1nc(NCCN2CCOCC2)nc(Nc2ccc(C)cc2)n1,–,-18.9% (inactive)
CCN(Cc1ccccc1)Cc1cccc([N+](=O)[O-])c1,5.62 µM (active),–
CNc1cc(-c2ccccc2C(F)(F)F)ncn1,–,-43.7% (inactive)
Cc1cnn(-c2cc(N/N=C/c3ccccc3)ncn2)c1,–,21.7% (inactive)
CC(C(=O)NC1CCCC1)N(C(=O)c1snc(C(N)=O)c1N)c1ccc2c(c1)OCCO2 (stereo not drawn),15.8 µM (active),–

Structure (SMILES),AC50,"activity, negative = inhibition"
O=C(O)c1ccccc1/C=N\N=C1c2ccccc2-c2ccccc21,–,2.09% [at 11.4 µM] (inactive)
COC(=O)Cn1c(=N)n(CCN2CCCCC2)c2ccccc21,–,40.1% (inactive)
COc1ccc(Oc2ncc3nc(CCc4ccccc4)c(=O)n(C)c3n2)cc1,10 µM (active),–
CN(CCc1ccccn1)Cc1ccc(Cl)cc1Cl,0.447 µM (active),–
Cc1nc(N2CCOCC2)nc(N2CCN(c3ccccc3)CC2)c1[N+](=O)[O-],2.24 µM (active),–
COc1ccc(C=NC(CO)C(O)c2ccc([N+](=O)[O-])cc2)cc1 (stereo not drawn),inactive,–
CCOc1cc(CNCCO)cc(Br)c1OCc1ccccc1Cl,7.08 µM (active),–
c1ccc2c3c([nH]c2c1)[C@@H]1[C@H]2CC[C@H]([C@H]4CCCN[C@H]42)N1CC3,–,1.6% [at 25.6 µM] (inactive)
CN(C)c1ccc(-c2nccc(Nc3ccc(F)cc3)n2)cc1,3.16 µM (active),–
Nc1ncnc2c1ncn2[C@@H]1CCCO1,–,14.6% (inactive)
CN(C)CCCn1c2ccccc2c2cnccc21,–,26.7% [at 11.4 µM] (inactive)
O=C1C=CC(=Nc2cccc3c(N=C4C=CC(=O)O4)cccc23)O1,–,-74.7% [at 11.4 µM] (inactive)
N#Cc1c(NC(=O)C2CC(c3ccccc3Cl)=NO2)sc2c1CCC2 (stereo not drawn),2 µM (active),–
COc1cccc(-c2nccc(NCc3ccccc3OC)n2)c1,5.01 µM (active),–
CN(C)c1nccc(N(Cc2ccccc2)Cc2ccccc2)c1C#N,4.47 µM (active),–
c1ccc2sc(SCSc3nc4ccccc4s3)nc2c1,1.26 µM (active),–
Brc1ccc(-c2csc(N3CCC(c4ccccc4)C3)n2)cc1 (stereo not drawn),10 µM (active),–
NC(=O)N1c2ccccc2C=Cc2ccccc21,–,-26.8% [at 25.6 µM] (inactive)
CC1CCCC(C)N1C(=O)C1CC(c2ccc(F)cc2)=NO1 (stereo not drawn),17.8 µM (active),–
CCN(C(=O)Cn1c(=O)oc2ccccc21)c1cccc(C(F)(F)F)c1,3.55 µM (active),–
Cc1nn(C)c(C)c1CNC(=O)c1cnn2c1NC(c1ccccc1)CC2C(F)(F)F (stereo not drawn),–,-29.2% (inactive)
O=C1C[C@@H](O)[C@@H](O)[C@H]2[C@@H]3C(=O)N(Cc4ccc5c(c4)OCO5)C(=O)[C@@H]3CC[C@H]12,–,37.1% [at 11.4 µM] (inactive) and -14% [at 11.4 µM] (inactive)
Cc1nc2cnc(Oc3ccccc3)nc2n(CCc2ccccc2)c1=O,–,-27.8% (inactive)
O=C(N/N=C/c1c(Nc2cccc(C(F)(F)F)c2)nc2ccccn2c1=O)c1ccccc1,7.08 µM (active),–
COc1ccccc1NC(=O)Nc1nnc(-c2ccco2)s1,1.78 µM (active),–
COc1ccc(S(=O)(=O)N2CCN(CC(=O)Nc3cccc(F)c3)CC2)cc1,4.47 µM (active),–

Structure (SMILES),AC50,"activity, negative = inhibition"
CCC1(C)Cc2c(sc3nnn(CC(=O)Nc4cccc5ccccc45)c(=O)c23)CO1 (stereo not drawn),15.8 µM (active),–
Cc1cc(C(=O)N[C@H](c2ccccc2)[C@@]2(C)C[C@@H]2[C@@H](C)C(=O)Nc2ccc3ccccc3c2)n(C)n1,15.8 µM (active),–
CO[C@H]1COC(=O)C/C=C\[C@@H](C)COC(=O)[C@H]2CCCN2C(=O)C/C=C\[C@H]1C,–,-21.9% [at 11.4 µM] (inactive)
CN1CCN(c2ccc([N+](=O)[O-])cc2S(=O)(=O)N2CCOCC2)CC1,–,6.03% (inactive)
c1ccc(CNc2cc(-c3ccoc3)ncn2)cc1,–,-42.4% (inactive)
CC1(C)C(=O)C(c2ccccc2)=C2CN3C(=O)N(CCc4ccccc4)C(=O)C3(Cc3ccc(C(F)(F)F)cc3)C=C21 (stereo not drawn),–,-6.7% (inactive)
Cc1nc2cnc(Nc3ccccc3)nc2n(Cc2cccs2)c1=O,–,-26.1% (inactive)
CCNc1ncc2nc(-c3ccccc3)c(=O)n(C)c2n1,–,-12.8% (inactive)
COC(=O)c1[nH]c2ccc(Br)cc2c1NC(=O)CN1CCCc2ccccc21,7.94 µM (active),–
COc1ccc(NC(=O)N2CCCC3(CCN(C(=O)c4c(C)noc4C)CC3)C2)cc1,–,6.8% (inactive)
COc1ccc(-c2cn3c(C)c(C(=O)NCCN4CCOCC4)sc3n2)cc1,–,-22.6% (inactive)
CNc1cc(CS(=O)c2ccccc2)nc(-c2ccccc2)n1 (stereo not drawn),1.41 µM (active),–
CCc1cc2c(=O)c(-c3nc4ccccc4[nH]3)coc2cc1OC(=O)N1CCOCC1,15.8 µM (active),–
CN(C)Cc1ccccc1-c1nc(NCc2cccs2)c2ccccc2n1,inactive,–
CO[C@H]1COC(=O)CCC[C@H](C)[C@H](OC)COC(=O)C/C=C\[C@@H]1C,–,-23% [at 11.4 µM] (inactive)
COC(=O)N1CCC2(CCCN(C(=O)Nc3ccc(OC)cc3)C2)CC1,–,-38.2% (inactive)
CCCCNC(=O)[C@@H]1Cc2ccccc2N1C(=O)[C@H](N)CC,–,6.24% (inactive)
NC(=O)CNC(=O)[C@@H]1CC2(CC(c3ccc(Cl)cc3)=NO2)CN1C(=O)c1ccccc1 (stereo partly drawn),–,2.94% (inactive)
O=C(Nc1cccc(F)c1)N1CCC2(CC1)CCN(C(=O)c1csnn1)CC2,–,-22.8% (inactive)
Cc1ccc(C(=O)O/N=C/c2c(Cl)n(C)c3ccccc23)cc1,–,-9.13% (inactive)
Cc1noc(C)c1C(=O)N1CCC2(CCCN(C(c3ccccc3)c3ccccc3)C2)CC1,–,-32.8% (inactive)
CCCN1C[C@@H](CSC)C[C@H]2c3cccc4[nH]cc(c34)C[C@@H]21,–,43.8% (inactive)
CN(C)c1ccc(-c2cncnc2NCc2ccccc2)cc1,0.398 µM (active),–
O=C1CCCC=C1[C@H](CCc1ccccc1)OC(=O)c1ccc(Br)cc1,1.58 µM (active),–
Cn1c(=O)c2[nH]c(COCc3nc4c([nH]3)c(=O)n(C)c(=O)n4C)nc2n(C)c1=O,–,25.6% [at 11.4 µM] (inactive)
CC(=O)NC1=NC(=O)CS1,–,-12.1% (inactive)
